From PubChem BioAssay AID2108 (National Center for Advancing Translational Sciences (NCATS), 2009)
Inconclusive results are not listed. Active and inactive are the calls of the source. Calls follow the shape of the dose curve; as a rule, active = well fitted curve in the direction sought with a large enough effect; inconclusive = small, poorly fitted or top-dose-only effect, or effect the other way, or another doubt; inactive = no such curve, though single readings can be large or run the other way. Non-standard residues stand in square brackets, D forms with d. Residues, ends and D or L forms follow the SMILES beside them. *: point of attachment. Nle = CCCC[C@H](N)C(=O)O; Boc = CC(C)(C)OC(=O)*

These compounds were tested against Alpha-galactosidase A (Homo sapiens) (UniProt P06280) (assay: Confirmation of Inhibitors of Human alpha-Galactosidase Using Spleen Homogenate). Conditions: alpha-galactosidase enzyme activity; series mostly up to 56.2 µM.
Alpha-galactosidase A (Homo sapiens), sequence (P06280 32-429 limits assumed): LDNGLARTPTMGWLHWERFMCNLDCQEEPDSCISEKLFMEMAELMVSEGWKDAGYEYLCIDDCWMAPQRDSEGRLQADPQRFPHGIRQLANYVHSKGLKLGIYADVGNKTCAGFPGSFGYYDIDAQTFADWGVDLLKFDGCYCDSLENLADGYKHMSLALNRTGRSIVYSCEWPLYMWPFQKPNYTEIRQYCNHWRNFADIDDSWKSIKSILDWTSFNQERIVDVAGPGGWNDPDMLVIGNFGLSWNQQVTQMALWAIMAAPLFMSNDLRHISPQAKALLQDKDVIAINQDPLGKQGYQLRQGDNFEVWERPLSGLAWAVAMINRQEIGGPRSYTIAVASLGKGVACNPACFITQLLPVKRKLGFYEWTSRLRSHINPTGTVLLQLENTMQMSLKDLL
Method in brief: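 AC50 values come from Hill-equation fits of normalised 4-methylumbelliferone fluorescence (365/440 nm, read after NaOH/glycine stop). Enzyme source: spleen homogenate; substrate 1 mM final; pH 5.0 citrate buffer; 40 min at 37C; compound titration 0.5 nM–58 uM.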

outcome, inactive:
COc1ccc(C2C(C(=O)c3ccco3)=C(O)C(=O)N2CC2CCCO2)c(OC)c1 (configuration not stated)
O=C(O)Cn1nnnc1SCC(=O)Nc1ccc(OC(F)(F)F)cc1
CC(=O)N1CCN(c2ccc(NCc3ccc4c(c3)OCO4)cc2)CC1
CCCC[C@H](NC(=O)[C@@H]1CCCN1C(=O)[C@H]1CCCN1C(=O)[C@H](Cc1ccccc1)NC(=O)[C@@H](Cc1c[nH]c2ccccc12)NC(=O)[C@H](C)NC(=O)[C@H](CCCN=C(N)N)NC(=O)OC(C)(C)C)C(N)=O (Boc-RA[dW]F[dP]P[Nle]-NH2)
CCOC(=O)c1cc2c(=O)n3cccc(C)c3nc2n(CCCOC)c1=NC(=O)c1cccnc1
CCC1OC23CCCCC2C(C#N)(C(=N)O3)C1(C#N)C#N (configuration not stated)
Cc1ccc(S(=O)(=O)NC(=O)NN2CCCCCC2)cc1
Cc1nnc(SCC(=O)Nc2nsc(-c3ccc(C(C)(C)C)cc3)n2)s1
CC(=O)Nc1c(S(=O)(=O)c2ccccc2)c2nc3ccccc3nc2n1Cc1ccccc1
CCN(CC)S(=O)(=O)c1ccc2c(c1)-c1cc(S(=O)(=O)N(CC)CC)ccc1C2=NNC(N)=S
CCOC(=O)Nc1ccc2c(c1)N(C(=O)CN(CC)CC)c1ccccc1CC2
O=c1ccc2cc(O)c(O)cc2o1
COc1ccc(C2C3=C(CCCC3=O)N(CC(=O)O)C3=C2C(=O)CCC3)cc1Cl
COc1ccccc1N1CCN(C(c2cccs2)C(C)NC(=O)c2cccs2)CC1 (configuration not stated)
CC(=O)NNc1nc2ccccc2s1
Cc1c(C(=O)NCc2ccccc2F)oc2ccccc12
COc1cc([C@@H]2c3cc4c(cc3[C@@H](OC3OC5COC(C)OC5C(O)C3O)[C@H]3COC(=O)[C@H]23)OCO4)cc(OC)c1O (some centres not stated)
O=C(CCc1cccc(S(=O)(=O)N2CCOCC2)c1)NN=C1c2ccccc2-c2ccccc21
O=S(=O)(c1cccc(Cl)c1)N1CCOCC1
CC1CCc2nc(-c3cc4c(ccc5ccccc54)oc3=O)sc2C1 (configuration not stated)
O=c1oc2ccc(Cl)cc2cc1-c1nc2c(s1)CCc1ccccc1-2
O=C(O)c1cc(NCc2c(F)cccc2Cl)ccc1N1CCOCC1
Nc1ccc(Cc2ccc(N)c(O)c2)cc1O
CC(C)(C)OC(=O)NCCCC[C@H](NC(=O)c1[nH]cnc1C(=O)Nc1ccc(CNC(=O)OC(C)(C)C)cc1)C(=O)OC(C)(C)C
CC/C(=C(\c1ccccc1)c1ccc(OCCN(C)C)cc1)c1ccccc1
COCCn1c(=NC(=O)c2ccc3c(c2)OCO3)c(C#N)cc2c(=O)n3cccc(C)c3nc21
O=C(COc1ccc2ccccc2c1)N1CCN(C(=O)c2ccco2)CC1
Cc1cnc(C(=O)Nc2cc(S(=O)(=O)N3CCOCC3)ccc2N2CCN(C)CC2)cn1
CCc1sc(-c2cc3ccc(O)cc3oc2=O)nc1-c1ccc(C)cc1
Cc1cc(NC(=O)C(C)(C)C)cc(-c2nc3ncccc3o2)c1O
COc1ccc(-n2cc(CNCCc3ncc(C)[nH]3)c(-c3ccccc3Cl)n2)cc1
O=C(O)c1c[nH]c2ccc(S(=O)(=O)N3CCOCC3)cc12
O=C(Cn1c(=O)[nH]n(-c2ccccc2)c1=O)N1CCCc2ccccc21
CCCCCCc1cc2cc(C(=O)NC)c(=N)oc2cc1O
CCOc1c(Br)cc(CNc2ccc(N3CCN(C(C)=O)CC3)cc2)cc1OC
C=CCN1CCc2c(cc(O)c(O)c2Cl)C(c2ccccc2)C1 (configuration not stated)
CCCCN1C[C@H](O)[C@@H](O)[C@H](O)[C@H]1CO
